According to PubChem BioAssay (NCI):
This is part of a sample that, as a whole, favours compounds with a hit. Of some 83,000 tested, about 20% had one in any assay.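 Step 1: grow cells in 96-well plates. Step 2: add test compound at a single concentration. Step 3: incubate 48 h. Step 4: record percent growth.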 Unmarked numbers belong to inactive results. The source made the active and inactive calls. How the source made its calls: active means growth percent below 10; inactive means the rest.

Tests used:
Experiment in all cases: NCI-60 one-dose screen, 48 h (100 = growth as untreated, 0 = no growth, -100 = all killed)
Conditions in all cases: 10 µM unless noted
[1] = system: T-47D breast
[2] = system: BT-549 breast
[3] = system: MDA-MB-435 melanoma
[4] = system: SW-620 colon
[5] = system: MCF7 breast
[6] = system: HCT-116 colon
[7] = system: HCC-2998 colon
[8] = system: KM12 colon

Structure (SMILES) | growth [1] | growth [2] | growth [3] | growth [4] | growth [5] | growth [6] | growth [7] | growth [8]
CCc1nc(C)cn1C(=O)OCc1nc2nc(Cl)nc(N3CCOCC3)c2[nH]1 | -47.9% (active) | -18.8% (active) | -73.6% (active) | -47.9% (active) | -22.4% (active) | -71.5% (active) | 26.5% | 20.8%
CCCCCCCCCCN=C(N)N=C(N)N | 29.4% | 15.6% | 37.7% | 58.5% | 32.9% | 41.9% | 49.5% | 28.5%
C=C1C(=O)O[C@H]2[C@H]1CC/C(COC(=O)CCCCCC(=O)OC/C1=C/CC[C@@]3(C)O[C@H]3[C@H]3OC(=O)C(=C)[C@@H]3CC1)=C\CC[C@@]1(C)O[C@@H]21 | 1.26% (active) | 35.7% | 30.8% | 8.05% (active) | 12.8% | -37.3% (active) | 84.5% | 62.8%
COc1ccc(-c2nn(Cc3ccccc3)c3c2-c2oncc2CC3)cc1OC | 84.8% | 92.7% | 95.2% | 118% | 87.7% | 107% | 107% | 99.6%
CC(C)(O)C1CCCN1C(=O)c1ccccc1I (stereo not given) | 85.7% | 133% | 93.2% | 95.4% | 91.6% | 68.9% | 112% | 94.3%
COc1ccc(CNC(=O)COc2ccc(/C=N/Nc3nc4ccccc4s3)cc2)cc1 | 14.7% | 12.9% | 7.82% (active) | 38.6% | 42.1% | 10.6% | 53.5% | 1.51% (active)
Fc1cc(C2=NNC(c3ccc[nH]3)C2)ccc1-n1ccc(C(F)(F)F)n1 (stereo not given) | 76.7% | 92.3% | 98.7% | 98.8% | 83.3% | 98.7% | 104% | 65.6%
O=C(OC(OC(=O)c1cc(Cl)cc(Cl)c1)c1cccc2ccccc12)c1ccccc1 (stereo not given) | 98.8% | 113% | 111% | 97.1% | 84.8% | 93.1% | 83.4% | 102%
COc1ccc2c(c1)OC13Oc4cc(OC)ccc4C=C1CCCC3=C2 | 44.7% | 35% | -10.4% (active) | 16.6% | 8.63% (active) | 20% | 57.9% | -5.69% (active)
O=c1[nH]nc(-c2ccc(Br)cc2)cc1Cc1ccc(O)cc1 | 83.2% | 95.8% | 113% | 97.3% | 86% | 100% | 118% | 108%
FC(F)(F)Oc1cccc(-c2cc(NCCCCCCNc3cc(-c4cccc(OC(F)(F)F)c4)nc4ccc(N5CCCC5)cc34)c3cc(N4CCCC4)ccc3n2)c1 | -46.4% (active) | 105% | -87.6% (active) | -78.8% (active) | -64.7% (active) | -66.6% (active) | -85.3% (active) | -90.4% (active)
COc1ccc(C(O)c2cc3c(N)c(C(=O)Nc4cccc(OC)c4)sc3nc2C)cc1 (stereo not given) | 62.8% | 26.5% | -9.54% (active) | 19.9% | 17.8% | 5.98% (active) | 5.05% (active) | 2.91% (active)
CC(C)(C)CC(C)(C)Nc1c(-c2ccc3c(c2)OCO3)nc2cnccn12 | 84.2% | 82.2% | 99.1% | 109% | 74.1% | 5.36% (active) | 93.7% | 96.2%
O=C(O)C(/C=C/c1ccco1)=N\Nc1nc(-c2ccc(Cl)cc2)cs1 | 66.6% | 63.8% | 45.7% | 71.5% | 71.9% | 26.3% | 49% | 62.2%
COc1ccc(C2CC(c3cccc(Nc4ccncc4)c3)=NN2c2cc(Cl)cc(Cl)c2)cc1 (stereo not given) | 73.8% | 109% | -77.1% (active) | -87.5% (active) | -31.7% (active) | 83.9% | -46.5% (active) | -80% (active)
